Experimental findings from PubChem BioAssay (Tox21) are described below.

Test [1] can be described thus: Nuclear factor erythroid 2-related factor 2/antioxidant responsive element (Nrf2/ARE) small molecule agonists: luciferase reporter gene qHTS assay in human keratinocytes (AID 1919969). Also: nearly all actives have a fitted effect of over 35% in size. Also: potency is read from the fitted curve at half-maximal effect. In general terms: A reporter such as luciferase makes a cellular process visible.
Test [2] has as its target Gonadotropin-releasing hormone receptor (Homo sapiens) (UniProt P30968). As to the kind of experiment: Human gonadotropin-releasing hormone receptor (GnRHR) small molecule agonists, calcium flux assay in GnRHR-HEK293 cells (AID 1920063). Also: nearly all actives have a fitted effect of over 35% in size. Summed up: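 Compounds dissolved in DMSO are pin-transferred onto dye-loaded GnRHR-HEK293 cells, which were seeded 18 h before at 37 C/5% CO2. Calcium signal is read as fluorescence intensity at 1 s intervals for 3 min.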
For orientation: Calcium assays in cells follow changes in intracellular calcium, usually with a dye or a luminescent sensor.

The target of test [3] is KiSS-1 receptor (Homo sapiens) (UniProt Q969F8). As to the kind of experiment: Human kisspeptin (KISS1R) small molecule agonists, calcium flux assay in KISS1R-HEK293 cells (AID 1920064; active = well fitted activation curve with a large enough effect in the repeat runs). Summed up:
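Cell line: HEK293, stable human KISS1R. Dye loading 1 h at 37 C after 18 h culture. Read: kinetic fluorescence, 480/540 nm, 3 min at 1 s intervals.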

A short description of test [4]: G protein-coupled receptor (GPCR) small molecule agonists, calcium flux assay: HEK293 wild type cell line counter screen (AID 1920065). Summed up:
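Tox21 10K compounds, 15 concentrations each in triplicate, pin-transferred in DMSO onto dye-loaded cells; kinetic read at 480/540 nm for 3 min, 1 s intervals.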

A short description of test [5]: p53 small molecule agonists, cell-based qHTS assay with human liver microsomes (AID 1963577).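 Also: p53 response element beta-lactamase reporter cells with liver microsomes plus NADPH.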 The gist of the method:
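Metabolically competent format: test substances, human liver microsomes and NADPH (both 0.5 mg/mL final) incubated with p53RE-bla cells 16 h at 37 C. Beta-lactamase reporter signal then quantified by fluorescence.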

Test [6] is described as follows: p53 small molecule agonists, cell-based qHTS assay with rat liver microsomes (AID 1963578). Summed up:
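Each plate received p53RE-bla cells, then compound, then rat liver microsomes and NADPH (both 0.5 mg/mL final). Plates were held 16 h at 37 C, and beta-lactamase activity was detected with LiveBLAzer over 2 h.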
(In general: In qHTS, concentration-response curves come from the screen itself.)

Test [7] can be described thus: p53 small molecule agonists, cell-based qHTS assay: qHTS cell viability counter screen (AID 1963581). Also: nearly all actives have a fitted effect of over 45% in size. Also: potency is read from the fitted curve at half-maximal effect. The gist of the method:
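ATP content measured by luminescence in HCT-116 p53RE-bla cells treated 16 h at 37 C, same wells as the reporter screen.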

Test [8] is described as follows: p53 small molecule agonists, cell-based qHTS assay (AID 1963582; active = well fitted activation curve with a large enough effect in the signal ratio in the repeat runs, not every such curve was filed as active; the % refers to the signal ratio). Summed up:
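16 h compound exposure (37 C) of p53 response element–bla cells, preceded by 5 h recovery at 37 C/5% CO2; read-out via LiveBLAzer B/G FRET substrate, 2 h RT, fluorescence intensity.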

For test [9], the target named is 5-hydroxytryptamine receptor 2A (Homo sapiens) (UniProt P28223). As to the kind of experiment: 5-hydroxytryptamine receptor 2A (HTR2A) small molecule antagonists, cell-based qHTS assay (AID 1963586). Also: nearly all actives have a fitted effect of over 45% in size. The gist of the method:
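CHO cells stably expressing human HTR2A were plated for 18 h at 37 C, then loaded with calcium dye for 1 h. Compounds were preincubated 5 min at room temperature before DOI (4 nM solution) was added. Kinetic fluorescence was read for 3 min.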

The target is the same in test [10]. As to the kind of experiment: 5-hydroxytryptamine receptor 2A (HTR2A) small molecule agonists, cell-based qHTS assay (AID 1963587). Also: nearly all actives have a fitted effect of over 30% in size. The gist of the method: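 Kinetic calcium-flux fluorescence (2 min, 1 sec intervals) after compound addition in agonist mode. HTR2A-CHO cells were cultured 18 h, then dye-loaded 1 h at 37 C.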
Test [11] addresses Muscarinic acetylcholine receptor M1 (Homo sapiens) (UniProt P11229). As to the kind of experiment: Cholinergic receptor muscarinic 1 (CHRM1) small molecule antagonists, cell-based qHTS assay (AID 1963588). Also: nearly all actives have a fitted effect of over 40% in size. Summed up: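 Compounds were tested at 15 concentrations in three independent runs. Dye-loaded CHRM1-CHO cells were exposed 5 min at room temperature before stimulation by acetylcholine added at 50nM. Intracellular calcium was read kinetically on FDSS for 3 min.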

Test [12] has the same target. As to the kind of experiment: Cholinergic receptor muscarinic 1 (CHRM1) small molecule agonists, cell-based qHTS assay (AID 1963589). Also: nearly all actives have a fitted effect of over 35% in size. Summed up: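 Homogeneous fluorescence calcium flux, agonist mode. Human M1-expressing CHO cells; compound dosed at 15 concentrations, three independent runs; signal sampled every 1 sec.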
A short description of test [13]: cAMP Responsive Elements (CRE) small molecule agonists, cell-based qHTS assay (AID 1963590). Summed up:
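HEK 293T cells stably bearing CRE-bla were plated at 2,000 cells per well and rested 18 h. Compounds, positive controls or DMSO were added for 3 h at 37 C. LiveBLAzer B/G substrate was then loaded for 2 h at room temperature.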

A short description of test [14]: cAMP Responsive Elements (CRE) small molecule antagonists, cell-based qHTS assay (AID 1963591; active = well fitted inhibition curve with a large enough effect in the signal ratio in the repeat runs, not every such curve was filed as active; the % refers to the signal ratio). Summed up:
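First, CRE-bla HEK293T cells settled 18 h at 37 C. Next, compound and 0.25 uM final NKH477 were applied for 3 h. Last, LiveBLAzer B/G substrate was loaded for 2 h at room temperature.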

The target of test [15] is Beta-2 adrenergic receptor (Homo sapiens) (UniProt P07550). As to the kind of experiment: Adrenergic beta2 receptor (ADRB2) small molecule antagonists, cell-based qHTS assay (AID 1963592). Also: series mostly up to about 92 µM; nearly all actives have a fitted effect of over 50% in size. The gist of the method: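 Assay format: CHO-ADRB2 cells, 18-20hr seeding at 37C/5% CO2, then compound plus 1nM isoproterenol agonist mix for 0.5hr RT. Homogeneous time-resolved fluorescence cAMP detection after 1hr, expressed as 665/615 nm ratio.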

For test [16] the target is unchanged. As to the kind of experiment: Adrenergic beta2 receptor (ADRB2) small molecule agonists, cell-based qHTS assay (AID 1963593).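 Also: CHO cells stably overexpressing human ADRB2.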 The gist of the method: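 CHO cells stably over-expressing ADRB2 were plated overnight at 37C, then dosed with compounds plus a stimulation mix containing 100uM IBMX and 25uM Ro-20-1724 for 0.5hr at room temperature. cAMP was measured by HTRF competition, 1hr.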

Test [17] addresses D(2) dopamine receptor (Homo sapiens) (UniProt P14416). As to the kind of experiment: Dopamine D2 receptor (DRD2) small molecule antagonists, cell-based qHTS assay (AID 1963595; active = well fitted inhibition curve with a large enough effect in the signal ratio in the repeat runs, with a control signal flat; the % refers to the signal ratio). The gist of the method:
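Human DRD2 antagonist qHTS measuring cAMP by HTRF. The cells are exposed to compound for 10 min, then to NKH477 (200 nM) and quinpirole (12 nM) for 30 min at RT, with Ro20-1724 (0.1 mM) present throughout.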

Test [18] in a line: p53 small molecule agonists, cell-based qHTS assay with human liver microsomes: qHTS cell viability counter screen (AID 1963579). Also: nearly all actives have a fitted effect of over 45% in size. Also: potency is read from the fitted curve at half-maximal effect. Summed up:
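Tox21 library compounds, delivered from DMSO stocks, were tested on p53RE-bla cells together with 0.5 mg/mL human liver microsomes and 0.5 mg/mL NADPH (final) over 16 h at 37 C; CellTiter-Glo luminescence served as the cytotoxicity measure.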

In test [19] the target is D(2) dopamine receptor (Homo sapiens) (UniProt P14416). As to the kind of experiment: Dopamine D2 receptor (DRD2) small molecule agonists, cell-based qHTS assay (AID 1963594). Also: nearly all actives have a fitted effect of over 35% in size. The gist of the method:
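cAMP accumulation in DRD2-HEK293 cells measured by HTRF after 1 h detection; compounds added 10 min before NKH477 (200nM […]) forskolin-analogue stimulation, 30 min at room temperature, with Ro20-1724 present at 0.1 mM final.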

The nature of test [20]: p53 small molecule agonists, cell-based qHTS assay with rat liver microsomes: qHTS cell viability counter screen (AID 1963580). Also: nearly all actives have a fitted effect of over 45% in size. Summed up: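 Cytotoxicity counter screen: intracellular ATP read by CellTiter-Glo luminescence in the p53 reporter wells. HCT-116 p53RE-bla cells were treated for 16 h at 37 C alongside rat liver microsomes and NADPH, each 0.5 mg/mL final.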

Molecules are shown by their SMILES. A number with no mark means an inactive call. Results filed as inconclusive are left out. Active and inactive are the calls of the source. Unless noted, calls follow the shape of the full dose curve.

Chain of Beta-2 adrenergic receptor (Homo sapiens) (P07550 whole entry, looked up): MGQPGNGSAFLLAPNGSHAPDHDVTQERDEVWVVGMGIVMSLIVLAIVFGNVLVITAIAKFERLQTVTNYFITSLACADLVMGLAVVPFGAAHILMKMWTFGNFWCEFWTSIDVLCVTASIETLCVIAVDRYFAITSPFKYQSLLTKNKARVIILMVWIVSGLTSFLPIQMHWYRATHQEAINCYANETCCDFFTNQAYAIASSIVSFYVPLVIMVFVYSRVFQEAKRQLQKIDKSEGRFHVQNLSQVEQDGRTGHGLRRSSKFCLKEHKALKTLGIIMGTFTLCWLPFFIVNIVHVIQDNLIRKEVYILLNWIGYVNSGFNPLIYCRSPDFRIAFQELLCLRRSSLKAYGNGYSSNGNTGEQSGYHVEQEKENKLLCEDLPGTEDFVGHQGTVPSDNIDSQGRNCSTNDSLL
Chain of Gonadotropin-releasing hormone receptor (Homo sapiens) (P30968 whole entry, looked up): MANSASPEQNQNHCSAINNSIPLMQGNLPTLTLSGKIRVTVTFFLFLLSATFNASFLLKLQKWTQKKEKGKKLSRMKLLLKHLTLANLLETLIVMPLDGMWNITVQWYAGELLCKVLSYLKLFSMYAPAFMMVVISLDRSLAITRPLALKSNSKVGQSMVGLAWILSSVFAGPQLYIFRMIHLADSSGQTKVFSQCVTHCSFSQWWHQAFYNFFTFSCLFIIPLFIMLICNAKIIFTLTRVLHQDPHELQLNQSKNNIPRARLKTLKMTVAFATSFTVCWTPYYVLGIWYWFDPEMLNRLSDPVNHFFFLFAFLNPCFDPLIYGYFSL
Chain of KiSS-1 receptor (Homo sapiens) (Q969F8 whole entry, looked up): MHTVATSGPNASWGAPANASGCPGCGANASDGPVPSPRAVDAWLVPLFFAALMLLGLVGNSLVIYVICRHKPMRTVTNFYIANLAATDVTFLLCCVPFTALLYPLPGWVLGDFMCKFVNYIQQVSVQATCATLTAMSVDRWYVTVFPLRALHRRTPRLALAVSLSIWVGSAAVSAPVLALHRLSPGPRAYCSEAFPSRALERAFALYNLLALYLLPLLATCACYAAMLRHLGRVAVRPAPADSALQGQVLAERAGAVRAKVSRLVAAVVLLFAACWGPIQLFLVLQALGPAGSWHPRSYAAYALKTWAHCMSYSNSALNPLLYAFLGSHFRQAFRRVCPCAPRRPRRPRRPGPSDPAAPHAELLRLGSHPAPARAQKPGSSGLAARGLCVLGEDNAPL
Chain of 5-hydroxytryptamine receptor 2A (Homo sapiens) (P28223 whole entry, looked up): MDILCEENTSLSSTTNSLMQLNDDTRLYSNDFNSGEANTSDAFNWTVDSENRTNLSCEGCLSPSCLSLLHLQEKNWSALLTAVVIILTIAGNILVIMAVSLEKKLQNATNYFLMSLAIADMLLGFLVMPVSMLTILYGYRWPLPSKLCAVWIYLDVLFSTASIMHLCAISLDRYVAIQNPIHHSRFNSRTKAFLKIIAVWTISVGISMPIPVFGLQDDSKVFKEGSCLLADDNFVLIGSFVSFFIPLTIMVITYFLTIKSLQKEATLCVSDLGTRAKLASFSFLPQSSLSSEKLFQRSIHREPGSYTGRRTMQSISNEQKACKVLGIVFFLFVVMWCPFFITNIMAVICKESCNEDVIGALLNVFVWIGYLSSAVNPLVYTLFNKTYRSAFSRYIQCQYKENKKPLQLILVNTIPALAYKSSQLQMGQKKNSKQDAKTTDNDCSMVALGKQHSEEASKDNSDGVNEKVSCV
Chain of Muscarinic acetylcholine receptor M1 (Homo sapiens) (P11229 whole entry, looked up): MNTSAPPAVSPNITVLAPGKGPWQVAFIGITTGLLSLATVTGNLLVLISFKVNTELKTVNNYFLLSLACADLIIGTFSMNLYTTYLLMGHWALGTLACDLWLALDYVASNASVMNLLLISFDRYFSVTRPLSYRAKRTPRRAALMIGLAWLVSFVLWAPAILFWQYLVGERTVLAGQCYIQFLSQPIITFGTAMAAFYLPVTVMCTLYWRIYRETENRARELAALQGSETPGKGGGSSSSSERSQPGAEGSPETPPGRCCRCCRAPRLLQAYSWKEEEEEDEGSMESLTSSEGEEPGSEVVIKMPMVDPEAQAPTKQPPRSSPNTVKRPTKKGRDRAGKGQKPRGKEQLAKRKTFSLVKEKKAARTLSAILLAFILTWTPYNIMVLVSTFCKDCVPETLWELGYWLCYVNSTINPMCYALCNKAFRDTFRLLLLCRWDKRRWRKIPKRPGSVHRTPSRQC
Chain of D(2) dopamine receptor (Homo sapiens) (P14416 whole entry, looked up): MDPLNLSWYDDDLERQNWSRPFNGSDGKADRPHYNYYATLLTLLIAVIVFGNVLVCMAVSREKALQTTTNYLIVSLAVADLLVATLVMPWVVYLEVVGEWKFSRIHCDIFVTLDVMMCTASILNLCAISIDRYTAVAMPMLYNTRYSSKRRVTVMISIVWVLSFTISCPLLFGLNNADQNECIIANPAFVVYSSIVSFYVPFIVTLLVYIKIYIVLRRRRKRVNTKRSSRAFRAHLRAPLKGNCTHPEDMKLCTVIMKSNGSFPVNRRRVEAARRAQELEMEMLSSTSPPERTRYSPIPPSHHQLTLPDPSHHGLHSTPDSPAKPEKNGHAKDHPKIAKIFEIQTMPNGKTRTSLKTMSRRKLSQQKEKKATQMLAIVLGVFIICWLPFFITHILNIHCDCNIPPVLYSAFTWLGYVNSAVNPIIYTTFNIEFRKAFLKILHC

`O=C1CCC/C=C\CCCCCCCCCC1`: the Potency in test [1] was 54.5 µM (active). Moreover, the Potency result in test [2], in test [3], in [4], in [5], in test [6] and in [7] was “inactive” in each case. The Potency entry in test [8], in test [9], in test [10], in test [11], in test [12] and in [13] was “inactive” each time. Besides, the Potency entry in test [14], in [15], in [16] and in test [17] was “inactive” each time.

As for `C(=C(c1ccccc1)c1ccccc1)c1ccccc1`, the Potency in [1] is 27.3 µM (active). The Potency entry in test [2], in [3], in test [4], in test [5], in [6] and in [18] was “inactive” throughout. Also, the Potency result in [7], in test [9], in test [10], in test [11], in test [12] and in test [13] was “inactive” throughout. Moreover, the Potency entry in test [14], in [15], in test [19] and in [17] was “inactive” throughout.

For the compound `CCCCCCCCCCCC(=O)[O][Sn]([CH2]CCC)([CH2]CCC)[O]C(=O)CCCCCCCCCCC`, the Potency in test [1] is 33.5 µM (active). Moreover, the Potency result in test [2], in [3], in test [4], in test [5], in test [6] and in test [20] was “inactive” in each case. Further, the Potency result in test [7], in test [8], in [9], in test [10], in test [11] and in test [12] was “inactive” in each case. Also, the Potency result in test [13], in test [14], in test [15], in test [16], in test [19] and in test [17] was “inactive” throughout.

Turning to `COc1ccc(C(=O)c2ccc(C)cc2)c(O)c1`, in test [1], the Potency was 31 µM (active). For the same compound, the Potency result in test [2], in test [3], in [4], in [5], in test [6] and in test [18] was “inactive” throughout. For the same compound, the Potency entry in test [7], in test [9], in test [10], in [11], in test [12] and in test [14] was “inactive” throughout. In addition, the Potency entry in test [15], in test [16], in test [19] and in test [17] was “inactive” in each case.

In the case of `Cc1cc(C2CCCCC2)n(O)c(=O)c1`, the Potency result in test [1], in test [2], in test [3], in [4], in [5] and in [6] was “inactive” in each case. Further, the Potency result in [7], in [13], in [15], in test [16] and in test [19] was “inactive” throughout.

As for `O=C1OC(=O)c2cc(-c3ccc4c(c3)C(=O)OC4=O)ccc21`, in [1], the Potency is 48.6 µM (active). In addition, the Potency result in test [2], in test [3], in [4], in test [5], in test [6] and in [20] was “inactive” throughout. For the same compound, the Potency entry in test [7], in test [9], in test [10], in [12], in test [13] and in test [14] was “inactive” each time. In addition, the Potency entry in test [15], in test [19] and in [17] was “inactive” throughout.

For `CCc1c(C(=O)NN2CCCCC2)nn(-c2ccc(Cl)cc2Cl)c1-c1ccc(Br)cc1`, the Potency entry in [1], in [2], in test [3], in test [4], in [5] and in [6] was “inactive” each time. Besides, the Potency result in test [9], in [10], in [12], in [14], in test [15] and in test [17] was “inactive” throughout. For the same compound, the Potency in test [18] was 40.8 µM (active); in test [7] it was 36.3 µM (active).
